# Source: PubChem BioAssay (National Center for Advancing Translational Sciences (NCATS))
# LmPK inh = inhibitors of Leishmania mexicana pyruvate kinase | purified LmPK, Kinase-Glo ATP luminescence, 1 h | Potency, µM (series often up to 57.5 µM), for inactives: at the highest dose activity change, negative = inhibition, usual class: inhibitors | AID 1721 | 290,000 tested, 0.37% active; also: potency is read from the fitted curve at half-maximal effect; % is scaled to controls: 0 for no effect and ±100 for the full control effect
#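 Kinase-Glo luminescence read after 1 h RT reaction of 0.1 nM LmPK with 0.5 mM PEP and 0.1 mM ADP. Activity scaled between uninhibited and enzyme-free controls.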
# TbPYK inhibitor = inhibitors of Trypanosoma brucei pyruvate kinase; Potency, µM (titrated, usually from 76.8 µM), without a hit: at the top dose activity, negative = inhibition, usual class: inhibitors; 410,000 tested, 0.12% active; Q57TT1; TbPYK enzyme, Kinase-Glo Plus ATP luminescence, 45 min; also: potency is read from the fitted curve at half-maximal effect; % is scaled to controls: 0 for no effect and ±100 for the full control effect; nearly all actives have a fitted effect of over 50% in size
#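 In this concentration-response screen, enzyme-free wells defined baseline while DMSO plates tracked drift. Each reaction combined TbPYK, substrate, compound and 130 uM ADP for 45 min at room temperature. Kinase-Glo Plus luminescence gave the signal.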
# RE007 growth inh = less growth of the S. pombe RE007 Vpr strain | S. pombe RE007 Vpr strain, BacTiter-Glo ATP luminescence, 24 h | Potency, µM (series often up to 92.2 µM), inactives show top-dose activity change, negative = less growth, actives largely listed as inhibitors | 360,000 tested, 0.21% active | AID 651644; active = well fitted falling curve with a large enough effect; inconclusive = small, poorly fitted or top-dose-only effect; inactive = no such curve, though single readings can be large or run the other way; also: potency is read from the fitted curve at half-maximal effect; % is scaled to controls: 0 for no effect and ±100 for the full control effect; nearly all actives have a fitted effect of over 50% in size
#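 Fission yeast strain RE007, carrying one chromosomally integrated HIV-1 vpr copy, was seeded at OD 0.01 in PMG+AL medium with 23 nL pinned compound. After 24 h at 30 °C and 99% humidity, viability was read by BacTiter-Glo luminescence.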
# CHX counter-1 = counter-screen hit for Shiga toxin inhibitors, cycloheximide; cell reporter, cycloheximide protein synthesis inhibition counterscreen; max response, %; 300,000 tested, 12% active; AID 2314; in the data active = max response mostly above about 13%, no sharp cut-off; inactive = mostly below about 14%; also: read at 38.3 µM for the half of the compounds with a filed dose; 0% is about no effect
# Shiga inhibitor = blocks Shiga toxin action in Vero cells; Vero cells, Shiga toxin protein synthesis inhibition reporter; inhibition, % at 38.7 µM; 290,000 tested, 9.2% active; in the data active = inhibition mostly above about 28%, no sharp cut-off; inactive = mostly below about 43%; also: 0% is about no effect
# FBPA Giardia inh = Giardia lamblia aldolase inhibition. A8B2U2. purified Giardia FBPA. Potency, µM (top dose mostly 59.6 µM), inactives show at the top dose activity, negative = inhibition, usual class: inhibitors. 290,000 tested, 0.71% active. AID 2451; also: potency is read from the fitted curve at half-maximal effect; % is scaled to controls: 0 for no effect and ±100 for the full control effect; nearly all actives have a fitted effect of over 55% in size
# Target sequence (A8B2U2 whole entry, looked up): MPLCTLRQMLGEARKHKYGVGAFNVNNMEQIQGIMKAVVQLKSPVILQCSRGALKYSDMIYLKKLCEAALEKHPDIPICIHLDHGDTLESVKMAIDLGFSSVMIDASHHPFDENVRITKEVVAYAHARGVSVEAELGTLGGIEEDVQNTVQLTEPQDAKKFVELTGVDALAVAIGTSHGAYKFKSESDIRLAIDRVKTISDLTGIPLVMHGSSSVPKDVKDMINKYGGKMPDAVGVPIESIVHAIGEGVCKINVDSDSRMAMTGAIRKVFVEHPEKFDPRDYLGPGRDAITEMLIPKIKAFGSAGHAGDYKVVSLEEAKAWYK
#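 40 nM FBPA preincubated 10 min at RT with compound (up to 57.5 uM final), then substrate plus GAPDH/TPI/NAD/arsenate coupling and diaphorase/resazurin added. Fluorescence read after 20 min at RT, 525/598 nm.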
# CHX counter-2 = affects protein synthesis reporter in cycloheximide counter-screen. 510 tested, 3% active. Cycloheximide counterscreen, protein synthesis reporter, Shiga toxin assay. shares compounds with Shiga inhibitor. Potency, µM (series often up to 38.3 µM), inactives show top-dose activity (activation), hits mostly activators; calls by dose curve; also: potency is read from the fitted curve at half-maximal effect; 0% is about no effect
# Numbers without * were called inactive; ? = inconclusive; / = not tested or not shown; + = active, no number; [ ] = another dose, or the depositor's remark. The entries come from a sample that favours hits as a whole. Unless noted, calls follow the shape of the dose curve; as a rule, active = well fitted curve in the direction sought with a large enough effect; inconclusive = small, poorly fitted or top-dose-only effect, or another doubt; inactive = no such curve, though single readings can be large; an effect the other way counts as inactive or inconclusive.
SMILES,LmPK inh,TbPYK inhibitor,RE007 growth inh,CHX counter-1,Shiga inhibitor,FBPA Giardia inh,CHX counter-2
CCCNC(=O)CN1C(=O)c2cccnc2Sc2ccccc21,/,-4%,/,/,/,/,/
CCC(C(=O)NCCCN(CC)CC)n1ncn2c(cc3occc32)c1=O (stereo not given),/,-3%,/,/,/,/,/
Cc1ccc(Cl)cc1NC(=O)CSC1=Nc2ccccc2C2=NC(Cc3ccccc3)C(=O)N12 (stereo not given),/,-5%,/,/,/,/,/
O=C(Cn1c(NCCO)nc2ccccc21)c1ccccc1,2%,-13%,-8%,4,+,-9%,0%
O=C(Nc1ccc(C(=O)NCCCN2CCCCC2)cc1)C1=CSCCO1,-9%,-1%,-17%,9,12,/,/
Cc1cc(NC(=O)/C=C/c2ccc(Br)cc2)no1,-5%,-5%,-5%,7,56*,-1%,?
O=C(NCc1cccnc1)Nc1ccccc1,-2%,1%,-15%,5,5,2%,/
O=C(N/N=C/c1ccco1)c1cc(-c2ccccc2)nc2ccccc12,14%,-7%,2%,14,23,/,/
COC(=O)c1ccc(C)c(NC(=O)CCSc2ccc(Cl)cc2)c1,-5%,1%,-5%,10,100*,6%,-3%
CC(C)NC(=O)CCSc1nc(-c2ccc3c(c2)OCO3)cc(C(F)(F)F)n1,/,-3%,/,/,/,/,/
CCCn1c(C)nc2c(NCCCCN3CCCC3)nc(C)nc21,/,/,/,/,/,-2%,/
CCCCC1(C)Nc2ccccc2-c2nc3ccccc3n21 (stereo not given),-6%,-7%,-12%,13,84*,-8%,22µM*
Cc1cccc(OCCCC(=O)Nc2nccs2)c1C,4%,-2%,7%,7,29*,0%,-2%
COc1ccccc1C(=O)Nc1nnc(SCC(=O)Nc2ccc3c(c2)oc2ccccc23)s1,-3%,-5%,-16%,2,45*,3%,11µM*
CCN(C1CCCCC1)S(=O)(=O)c1ccc(S(=O)(=O)NCc2ccncc2)cc1,-1%,1%,7%,1,39*,-1%,-4%
Cc1c(CC(C)(C)C(=O)O)n(Cc2ccc(Cl)cc2)c2ccc(F)cc12,/,/,/,/,/,22%,/
CCCc1c(C(=O)OCC)nnc2c(-c3ccccc3)c(C)nn12,/,-2%,/,/,/,/,/
NC(=O)C1CCN(C(=O)C2c3ccccc3C(=O)N3CCc4ccccc4C23)CC1 (stereo not given),4%,-1%,9%,1,46*,-22%,-5%
Cc1nonc1OCCCNc1ccc([N+](=O)[O-])cc1Cl,-4%,1%,9%,14,116*,1%,?
COc1ccc(C2=NN(C(=O)c3ccco3)C(c3cc4ccccc4nc3Cl)C2)cc1 (stereo not given),2%,-7%,-1%,5,28*,-1%,0%
O=C1NC(=Nc2ccc(O)cc2)S/C1=C\C=C\c1ccco1,5%,2%,3%,3,47*,-8%,?
CCOC(=O)N1CCN(C(=O)CCC(=O)c2ccc(OCC)cc2)CC1,-6%,6%,3%,1,41*,2%,-1%
O=C(NCc1ccc2c(c1)OCO2)NC1CCCCC1,0%,4%,2%,-1,31,2%,/
C#CCC(Cc1cnc2nc(N)nc(N)c2n1)c1ccc(C(=O)N[C@@H](CCC(=O)O)C(=O)O)cc1 (stereo not given in full),/,-3%,/,/,/,/,/
CCc1ccc(/C=C2\SC(=S)N(CCCC(=O)Nc3ccccn3)C2=O)cc1,5%,-4%,-8%,-6,-23,1%,/
SMILES,LmPK inh,TbPYK inhibitor,RE007 growth inh,CHX counter-1,Shiga inhibitor,FBPA Giardia inh,CHX counter-2
N#Cc1nc(Nc2ccccc2)nc(NC2CCCC2)n1,/,/,/,/,/,-11%,/
CCC(=O)Nc1ccc2nc(SCCOc3ccc(C)cc3)sc2c1,/,-2%,/,/,/,/,/
O=C(NCc1ccc(F)cc1)C(c1ccccc1)c1ccccc1,1%,-2%,0%,5,19,8%,/
O=C(Cc1c(F)cccc1Cl)c1ccc(O)cc1O,3%,-1%,-16%,0,101*,1%,-3%
O=C(NC(=S)N1CC1)c1ccccc1,/,3%,-5%,/,/,/,/
O=C(Cc1c[nH]c2ccccc12)NCc1ccc(Cl)cc1,-10%,4%,10%,10,30*,0%,7%
CC(C)CN1CCN(C(=O)CCc2nnc(Cc3c[nH]c4ccccc34)o2)[C@@H](C)C1=O,3%,-9%,-14%,17,36*,/,?
Cc1nc(-c2ccccc2)sc1C1(C)CC(c2cccc([N+](=O)[O-])c2)=NO1 (stereo not given),-8%,2%,-14%,1,30*,5%,1%
O=C(NCCc1ccc(Cl)cc1)c1nnc(Cc2ccc(F)cc2)o1,/,-3%,/,/,/,/,/
COc1cccc(NC(=O)c2cccc(C(=O)Nc3cccc(OC)c3)c2)c1,-8%,-4%,1%,7,1,0%,/
Cc1ccccc1OCC(=O)N/N=C/c1c(C)nn(-c2ccccc2)c1Cl,5%,2%,6%,-3,-2,4%,/
COC(=O)c1cc2sccc2n1CC(=O)Nc1cc(Cl)ccc1OC,/,-1%,/,/,/,/,/
Cn1cc(Br)c(C(=O)N2CCc3ccccc32)n1,-1%,4%,?,9,+,7%,6%
CCOC(=O)C1(Cc2ccc(OC)cc2)CCN(C(=O)CN2CCOC2=O)CC1,-5%,-3%,3%,14,17,-1%,/
CCOC(=O)N1CCN(S(=O)(=O)c2ccc(C(=O)NNc3nc4c(C)cc(C)cc4s3)cc2)CC1,-1%,-12%,6%,5,43*,?,-5%
COc1ccc(C2C(C#N)=C(C)NC3=C2C(=O)CC(C)(C)C3)c(OC)c1 (stereo not given),-5%,5%,-1%,-3,43*,-6%,-2%
O=C(NCc1ccc(F)cc1)c1cc(Sc2ccc(F)cc2F)nc2ccccc12,/,-5%,/,/,/,/,/
CCOc1ccccc1NC(=O)Cn1c(=O)n(CC(=O)NCc2ccccc2Cl)c(=O)c2sccc21,/,-8%,/,/,/,/,/
O=C(c1cc2c(=O)n3ccccc3nc2s1)N1CCN(c2cccc(Cl)c2)CC1,0%,-1%,11%,2,-4,-9%,/
Cc1cc(C)c2c(=O)cc(C(=O)Nc3nc4ccc(F)cc4s3)oc2c1,/,-2%,/,/,/,/,/
